Test results published in the supplement of paper PMC12494721.
Structures can show the parent of a compound that is named as a salt.

These molecules were tested on Escherichia coli IAI1 (assay: fold change of Putrescine concentration vs plate DMSO controls (fold change (ratio)); higher = more amine produced, active = hit call of the paper (significant change in both replicates, either direction)). Settings: incubation time: 27 h, anaerobic, 37 °C;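 for the amine columns active = adjusted P below 0.05 in both replicates with a change the same way and a mean fold change under 0.8 or over 1.25; inactive = the rest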.
Method in brief: (§1)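 Anaerobic mGAM cultures of four gut bacterial strains were grown at 37 °C for 27 h in 80 µL wells, starting at OD 0.1 before 1:1 dilution. Compounds were at 20 µM final (sweeteners 50 µM). Whole cultures were extracted with cold acetonitrile/methanol containing 0.1% formic acid and centrifuged. Amines were quantified by LC–triple-quadrupole MS (dynamic MRM) against external calibration curves and drift-corrected within batch. Each value is the fold change versus plate DMSO controls, averaged over 2 biological replicates.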

Fold change of Putrescine concentration, inactive:
O=c1n(CCCN2CCN(c3cccc(Cl)c3)CC2)nc2ccccn12 [Trazodone hydrochloride] (20 µM) 1.01
NNc1nncc2ccccc12 [Hydralazine hydrochloride] (20 µM) 0.983
CN(C/C=C/c1ccccc1)Cc1cccc2ccccc12 [Naftifine hydrochloride] (20 µM) 1.08
N=c1nc(N2CCCCC2)cc(N)n1O [Minoxidil] (20 µM) 0.982
C=CC[C@@H]1/C=C(\C)C[C@H](C)C[C@H](OC)[C@H]2O[C@@](O)(C(=O)C(=O)N3CCCC[C@H]3C(=O)O[C@H](/C(C)=C/[C@@H]3CC[C@@H](O)[C@H](OC)C3)[C@H](C)[C@@H](O)CC1=O)[C@H](C)C[C@@H]2OC [Tacrolimus Monohydrate] (20 µM) 1.05

These molecules were tested on Klebsiella aerogenes DSM 30053 in the same assay as above. Settings: incubation time: 27 h, anaerobic, 37 °C.
Method in brief: as §1

Fold change of Putrescine concentration, inactive:
CN(C(=O)CN(CCO)CC(=O)N(C)C(C)(C)Cc1ccccc1)C(C)(C)Cc1ccccc1 [Oxethazaine] (20 µM) 1
CCCCC(CC)CN1C(=O)[C@@H]2[C@H](C1=O)[C@@H]1C=C[C@H]2C1 (mixture of isomers) (20 µM) 0.987
CC(=O)OCC1=C(C(=O)O)N2C(=O)[C@@H](NC(=O)Cc3cccs3)[C@H]2SC1 [Cephalothin sodium salt] (20 µM) 1.02
Cc1cc(CC(=O)O)n(C)c1C(=O)c1ccc(Cl)cc1 [Zomepirac sodium salt] (20 µM) 1.01
CC(CNC1CCCCC1)OC(=O)c1ccccc1 (centres undefined) [Hexylcaine hydrochloride] (20 µM) 0.988
CC(C)n1c(/C=C/C(O)CC(O)CC(=O)O)c(-c2ccc(F)cc2)c2ccccc21 (centres undefined) [Fluvastatin sodium salt] (20 µM) 1.05
CCCc1cc(=O)[nH]c(=S)[nH]1 [Propylthiouracil] (20 µM) 1.01
CC(=O)Nc1ccc(OCC(O)CNC(C)C)cc1 (centres undefined) [Practolol] (20 µM) 0.993
C[C@@H]1O[C@@H](O[C@H]2[C@H](Oc3cc(O)c(C(=O)CCc4ccc(O)cc4)c(O)c3)O[C@H](CO)[C@@H](O)[C@@H]2O)[C@H](O)[C@H](O)[C@H]1O [Naringin Dihydrochalcone] (50 µM) 0.996
Nc1cc(-c2ccncc2)c[nH]c1=O [Amrinone] (20 µM) 0.998
CC#CCn1c(N2CCC[C@@H](N)C2)nc2c1c(=O)n(Cc1nc(C)c3ccccc3n1)c(=O)n2C [Linagliptin] (20 µM) 1.02
CCOc1ccc2c(c1)C(C)=CC(C)(C)N2 [Ethoxyquin] (20 µM) 1.01
Cn1c(=O)c2c(ncn2C)n(C)c1=O [Caffeine] (20 µM) 0.997
C[C@]12CC[C@@H]3c4ccc(O)cc4CC[C@H]3[C@@H]1CC[C@@H]2O [Estradiol-17 beta] (20 µM) 1
CC(=O)OCC(=O)[C@@]12OC3(CCCC3)O[C@@H]1C[C@H]1[C@@H]3CCC4=CC(=O)C=C[C@]4(C)[C@@]3(F)[C@@H](O)C[C@@]12C [Amcinonide] (20 µM) 0.999
OCCN1CCN(CCCN2c3ccccc3C=Cc3ccccc32)CC1 [Opipramol dihydrochloride] (20 µM) 0.994
CC(C)[N+](C)(CCOC(=O)C1c2ccccc2Oc2ccccc21)C(C)C [Propantheline bromide] (20 µM) 0.992
C[C@H](O)[C@H](O)[C@H]1CNc2[nH]c(N)nc(=O)c2N1 [Sapropterin dihydrochloride] (20 µM) 1.01
CCN(CC)CCNC(=O)c1cc(S(C)(=O)=O)ccc1OC [Tiapride hydrochloride] (20 µM) 0.992
CNCCCN1c2ccccc2CCc2ccccc21 [Desipramine hydrochloride] (20 µM) 1.01
COc1ccccc1OCC(O)CN1CCN(CC(=O)Nc2c(C)cccc2C)CC1 (centres undefined) [Ranolazine] (20 µM) 1.01
CC(=O)c1ccc2c(c1)N(CCCN1CCC(CCO)CC1)c1ccccc1S2 [Piperacetazine] (20 µM) 0.978
Cn1cc(C(=O)Nc2ccc(F)cc2-c2ccc(Cl)c(Cl)c2)c(C(F)F)n1 (20 µM) 1.01
Nc1nc(=O)[nH]cc1F [Flucytosine] (20 µM) 1.02
O=c1oc2cc(O)ccc2s1 [Tioxolone] (20 µM) 0.997
CCN1C(=O)NC(c2ccccc2)C1=O (centres undefined) [Ethotoin] (20 µM) 0.991
C=C1/C(=C\C=C2/CCC[C@]3(C)[C@@H]([C@H](C)/C=C/[C@@H](O)C4CC4)CC[C@@H]23)C[C@@H](O)C[C@@H]1O [Calcipotriene] (20 µM) 1.01
COc1ccc([C@@H]2Sc3ccccc3N(CCN(C)C)C(=O)[C@@H]2OC(C)=O)cc1 [Diltiazem hydrochloride] (20 µM) 1.02
N#Cc1ccc(C(c2ccc(C#N)cc2)n2cncn2)cc1 [Letrozole] (20 µM) 1.01
Clc1ccc(CSC(Cn2ccnc2)c2ccc(Cl)cc2Cl)cc1 (centres undefined) [Sulconazole nitrate] (20 µM) 0.96
NC(=O)c1ncn([C@@H]2O[C@H](CO)[C@@H](O)[C@H]2O)n1 [Ribavirin] (20 µM) 0.973
CC(C)NCC(O)c1cc(O)cc(O)c1 (centres undefined) [Metaproterenol sulfate] (20 µM) 0.979
Cc1ccccc1C(=O)Nc1ccc(C(=O)N2CCCC(O)c3cc(Cl)ccc32)c(C)c1 (centres undefined) [Tolvaptan] (20 µM) 1.01
CC(C)(C)NC(=O)[C@H]1CC[C@H]2[C@@H]3CC[C@H]4NC(=O)C=C[C@]4(C)[C@H]3CC[C@]12C [Finasteride] (20 µM) 0.982
O=c1n(CCCN2CCN(c3cccc(Cl)c3)CC2)nc2ccccn12 [Trazodone hydrochloride] (20 µM) 0.997
NNc1nncc2ccccc12 [Hydralazine hydrochloride] (20 µM) 1.01
CN(C/C=C/c1ccccc1)Cc1cccc2ccccc12 [Naftifine hydrochloride] (20 µM) 0.996
N=c1nc(N2CCCCC2)cc(N)n1O [Minoxidil] (20 µM) 0.987
C=CC[C@@H]1/C=C(\C)C[C@H](C)C[C@H](OC)[C@H]2O[C@@](O)(C(=O)C(=O)N3CCCC[C@H]3C(=O)O[C@H](/C(C)=C/[C@@H]3CC[C@@H](O)[C@H](OC)C3)[C@H](C)[C@@H](O)CC1=O)[C@H](C)C[C@@H]2OC [Tacrolimus Monohydrate] (20 µM) 1.02
